# Measured values: PubChem BioAssay (EPA / NIEHS)
# Results filed as inconclusive are left out. Activity calls are given as the source filed them. The calls were made as follows: active = hit-call score of the fitted dose curve at least 0.9, where 1 is the maximum; inconclusive = response in the unintended direction; inactive = score below 0.9.
# Experiment: ATG_XTT_Cytotoxicity: Cytotoxicity Assessment in the Attagene TRANS-FACTORIAL HepG2 Assay (AID 2283584)
# Summary of the method: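 Viability endpoint from XTT after 24 h chemical exposure of reporter-transfected human HepG2 liver cells; signal loss fitted relative to DMSO negative control.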
row,Structure (SMILES),outcome
1,CC(C)c1ccc2ncccc2c1,inactive
2,Cc1c(O)cccc1O,inactive
3,C=CCOC(=O)c1ccc(C(=O)OCC=C)c(C(=O)OCC=C)c1,inactive
4,CCOB(OCC)OCC,inactive
5,NNS(=O)(=O)c1ccc(Oc2ccc(S(=O)(=O)NN)cc2)cc1,inactive
6,CCC(C)C(=O)OC (stereo not given),inactive
7,CCC(C)c1ccccc1 (stereo not given),inactive
8,CCCC(C)C(=O)OCC (stereo not given),inactive
9,Nc1ccc(Cl)c(N)c1,inactive
10,c1ccc(-c2nc3ccccc3[nH]2)cc1,inactive
11,CCCCCCCC(=O)OCC,inactive
12,CC(C)CO,inactive
13,CCOC(=O)[C@H](O)[C@@H](O)C(=O)OCC,inactive
14,O=C1c2ccccc2C(=O)c2cc(S(=O)(=O)O)ccc21,inactive
15,CC(C)(C)N,inactive
16,C1CCSC1,inactive
17,CCC1(C)C(=O)N(Cl)C(=O)N1Cl (stereo not given),inactive
18,Nc1nc(N)nc(-c2ccccc2)n1,inactive
19,COC(=O)C=Cc1ccccc1,inactive
20,CCc1cccc(C)c1N(C(=O)CS(=O)(=O)O)C(C)COC (stereo not given),inactive

row,Structure (SMILES),outcome
1,CCCCCCCCC(CO)CCCCCC (stereo not given),inactive
2,CCOC(=O)CC(=O)c1ccccc1,inactive
3,CC1(C)C(=O)N(CO)C(=O)N1CO,inactive
4,CC(C)C(=O)OCCc1ccccc1,inactive
5,O=C1CCCCC1C1CCCCC1 (stereo not given),inactive
6,Nc1cccc(N)n1,inactive
7,C=CC(=O)NCOCCCC,inactive
8,CCCCCC1=CCCC1=O,inactive
9,COC(=O)c1ccc(C(=O)OC)c(C(=O)OC)c1,inactive
10,COc1cc(O)c(C(=O)c2ccccc2)cc1S(=O)(=O)O,inactive
11,CCC(=O)C1CC(C(C)C)CC=C1C (stereo not given),inactive
12,N#Cc1ccc(C(c2ccc(C#N)cc2)n2cncn2)cc1,inactive
13,CC1CCC(C(C)(C)S)C(=O)C1 (stereo not given),inactive
14,COc1cc(C)ccc1O,inactive
15,CCc1cccc(CC)c1,inactive
16,Cn1cccc1,inactive
17,c1ccc2sc(SSN3CCOCC3)nc2c1,inactive
18,CC/C=C\C/C=C\C/C=C\CCCCCCCC(=O)OC,inactive
19,COc1nccnc1CC(C)C,inactive
20,CCCCCCCO,inactive
